Experimental findings from PubChem BioAssay (NCI) are described below.

The panel holds about 83,000 compounds, 20% with a hit somewhere; the sample as a whole holds those more often.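 Method: cells in 96-well plates; compound added at one concentration; 48 h incubation; percent growth measured; values under 10 scored active.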 Values without a mark were called inactive. Calls of active or inactive are those of the source.

In the assay the test system is MDA-MB-435 melanoma. In words: NCI-60 one-dose screen, 48 h (100 = growth as untreated, 0 = no growth, -100 = all killed). Particulars: 10 µM unless noted.
With `Cc1nn(-c2ccccc2)c(Cl)c1/C=C(/NC(=O)c1ccccc1)c1nc2ccccc2[nH]1`, the growth is 91.5%.
To `Cc1ccc(-c2c(-c3ccccc3)c(=O)oc3ccc(C)cc23)cc1` belongs 103%; to `CC1(c2ccccc2)NC(=O)N(NC(=O)CSc2nc(-c3cccs3)nc3ccccc23)C1=O` (stereo not drawn), 103%.
To `C(=N\Nc1ncc(-c2cc3cc4c(cc3o2)OCO4)s1)/c1ccco1` belongs 69%; to `O=C1/C(=C\c2cccnc2)SC(=S)N1CCc1ccc(O)cc1`, 22.4%.
With `CC1(C)CC[C@]2(C(=O)N3CCOCC3)CC[C@]3(C)C(=CC[C@@H]4[C@@]5(C)CC[C@H](OC(=O)c6cccnc6)C(C)(C)[C@@H]5CC[C@]43C)[C@@H]2C1` the figure was 70.2%.
In the case of `COC(=O)[C@]12CC[C@@H](C)[C@H](C)[C@@H]1C1=CC[C@@H]3[C@@]4(C)C(C=O)=C[C@@](C)(COC(=O)c5ccco5)[C@@H]4C(=O)C[C@@]3(C)[C@]1(C)CC2`, the growth is -10.1% (active).
With `O=C(COc1ccc(/C=C2\Oc3ccccc3C2=O)cc1)Nc1nc2c(s1)CCCC2` the figure was 24.4%; with `Cn1cc(-c2csc(-c3ccccc3)n2)c2cccnc21`, -45.2% [100 µM] (active).
With `CCOP(=O)(OCC)C1CP(=O)(c2ccccc2)CC(C)=C1Cl` (stereo not drawn), the growth was 110%.
With `S=C(Cc1ccc2c(c1)CCCC2)N1CCOCC1` the figure was 101%; with `CN1C(=O)N(C)C2C1NN=c1s/c(=C\c3ccccc3)c(=O)n12` (stereo not drawn), -26.1% (active).
With `Cc1ccc(C(=O)CSc2nc(-c3ccc(Br)cc3)c(C#N)c(=O)[nH]2)cc1` the figure was 93.2%.
